# Results as given in PubChem BioAssay (NCI).
# This is part of a sample that, as a whole, favours compounds with a hit. Of some 83,000 tested, about 20% had one in any assay.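 Results are percent growth after 48 hours of single-concentration exposure. 100 means growth as in untreated cells, lower positive values show inhibition; negative values down to -100 show cell death.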 A number with no mark means an inactive call. Activity calls are given as the source filed them. Rule for the calls: active = growth percent below 10; inactive = the rest.
# Tested on: HL-60(TB) leukemia
# Assay: NCI-60 one-dose screen, 48 h (100 = growth as untreated, 0 = no growth, -100 = all killed)
# Settings: 10 µM unless noted
row,SMILES,growth
1,COC(=O)c1ccc(=O)c2nc3/c(=C/O)c(O)cc(=O)c3[nH]c12,0.308% (active)
2,COc1ccc(-c2csc(NC(=O)CSc3nc(-c4ccccc4)cc(=O)[nH]3)n2)cc1,52.4%
3,O=C(Nc1ccc(I)cc1F)c1cc(Br)ccc1O,-31.3% (active)
4,O=C1c2ccc3c4ccc5c6c(ccc(c7ccc(c2c37)C(=O)N1CCC[P+](c1ccccc1)(c1ccccc1)c1ccccc1)c64)C(=O)N(CCC[P+](c1ccccc1)(c1ccccc1)c1ccccc1)C5=O,54.6%
5,Cc1ccc2c(c1)-c1cc(C)nn1-c1ccc(C#N)cc1O2,69.2%
6,CN1C=CN(Cc2ccc(-c3ccccn3)nc2)[CH-]1.CN1C=CN(Cc2ccc(-c3ccccn3)nc2)[CH-]1.[Au+3],-9.42% (active)
7,COC(=O)c1cc(=O)nc(N/N=C/c2ccccc2O)s1,87.3%
8,CN1CCN(Cc2ccc(NC(=O)c3cncc(C#Cc4cnc(N)c5ccccc45)c3)cc2C(F)(F)F)CC1,-46.3% (active)
9,N#CCCN(CCO)c1ccccc1,89.9%
10,COc1ccc(C(=O)COc2ccc(/C=C3\Oc4ccccc4C3=O)cc2)cc1,76%
11,COc1ccc(C2C=C(c3ccc(Cl)cc3)N=C3SC=CN32)cc1 (stereo not drawn),113%
12,COc1cc(-c2nc(SC(C)C)nc(Nc3cccc(C)c3)c2C#N)cc(OC)c1OC,98.3%
13,CN1CCN(c2ccc(NC(=O)c3nc4ccc5[nH]ncc5c4c4c3CCCC4)cc2C(F)(F)F)CC1,28%
